Data as given in PubChem BioAssay (NCI).
The panel holds about 83,000 compounds, 20% with a hit somewhere; the sample as a whole holds those more often.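 Plates (96-well) were seeded with cells, treated with compound at one concentration, and incubated for 48 hours before percent growth was determined.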 Calls of active or inactive are those of the source. The calls were made as follows: active = growth percent below 10; inactive = the rest.

What was measured:
Assay in all cases: NCI-60 one-dose screen, 48 h (100 = growth as untreated, 0 = no growth, -100 = all killed)
Conditions in all cases: 10 µM unless noted
NCI-H23 lung = tested on: NCI-H23 lung
NCI-H226 lung = tested on: NCI-H226 lung
NCI-H322M lung = tested on: NCI-H322M lung
HOP-62 NSCLC = tested on: HOP-62 NSCLC
NCI-H460 lung = tested on: NCI-H460 lung
HOP-92 NSCLC = tested on: HOP-92 NSCLC
NCI-H522 lung = tested on: NCI-H522 lung
A549/ATCC NSCLC = tested on: A549/ATCC NSCLC
786-0 renal = tested on: 786-0 renal
COLO 205 colon = tested on: COLO 205 colon

Measured: growth

O=c1c(/C=C/c2ccco2)nnc(SCCN2CCOCC2)n1/N=C/c1ccc([N+](=O)[O-])cc1
inactive: NCI-H23 lung 91% | NCI-H226 lung 85.5% | NCI-H322M lung 113% | HOP-62 NSCLC 101% | NCI-H460 lung 103% | HOP-92 NSCLC 90.5% | NCI-H522 lung 86.5% | A549/ATCC NSCLC 99.4% | 786-0 renal 95.2% | COLO 205 colon 112%

COc1ccc(C/C(C)=C(\c2ccc(Cl)cc2)c2ccc(OCCN3CCCCCC3)cc2)cc1
inactive: NCI-H23 lung 78.8% | NCI-H226 lung 86.1% | NCI-H322M lung 86.8% | HOP-62 NSCLC 97.4% | NCI-H460 lung 70.4% | HOP-92 NSCLC 71.2% | NCI-H522 lung 73.5% | A549/ATCC NSCLC 87.9% | 786-0 renal 86.3% | COLO 205 colon 65.2%

C=C1CC2(OC1=O)C(=O)N(CCCCCCCCCCCCN1C(=O)C3(CC(=C)C(=O)O3)c3ccccc31)c1ccccc12 (stereo not given)
inactive: NCI-H23 lung 84.6% | NCI-H226 lung 78.6% | NCI-H322M lung 95.1% | HOP-62 NSCLC 94.1% | NCI-H460 lung 73.1% | HOP-92 NSCLC 42.2% | NCI-H522 lung 16.2% | A549/ATCC NSCLC 97.6% | 786-0 renal 99.1% | COLO 205 colon 82.6%

O=C(CCCN1CCOCC1)Nc1ccc(Cn2nnc3c2C(=O)c2nnn(Cc4ccc(NC(=O)CCCN5CCOCC5)cc4)c2C3=O)cc1
inactive: NCI-H226 lung 97.8% | NCI-H322M lung 21% | HOP-62 NSCLC 73.9% | NCI-H460 lung 22.4% | A549/ATCC NSCLC 83.8% | 786-0 renal 101%
active: NCI-H23 lung -6.94% | HOP-92 NSCLC -20.9% | NCI-H522 lung -34.9% | COLO 205 colon -70.5%

CC(=O)C1=C(O)C=C2Oc3c(C(=O)/C=C/c4ccccc4)c(O)c(C)c(O)c3[C@]2(C)C1=O
inactive: NCI-H23 lung 42.4% | NCI-H226 lung 53.9% | NCI-H322M lung 31.5% | HOP-62 NSCLC 37.3% | NCI-H460 lung 40.9% | HOP-92 NSCLC 15.5% | NCI-H522 lung 21.6% | A549/ATCC NSCLC 15% | 786-0 renal 30.7% | COLO 205 colon 40.4%

Oc1cc(O)c2c(=S)cc(-c3ccc(Cl)cc3)oc2c1
active: NCI-H23 lung 4.05% | HOP-92 NSCLC -21.9% | NCI-H522 lung -1.71%
inactive: NCI-H226 lung 73.6% | NCI-H322M lung 60.4% | HOP-62 NSCLC 46.4% | NCI-H460 lung 21% | A549/ATCC NSCLC 53.6% | 786-0 renal 74.6% | COLO 205 colon 85.8%

COc1ccc(-c2cn3c(ccc4ccccc43)n2)cc1
inactive: NCI-H23 lung 97.5% | NCI-H226 lung 88% | NCI-H322M lung 87.3% | HOP-62 NSCLC 80.6% | NCI-H460 lung 97.7% | HOP-92 NSCLC 92.1% | NCI-H522 lung 87.5% | A549/ATCC NSCLC 107% | 786-0 renal 111% | COLO 205 colon 112%

COc1ccc2c(c1)C(=O)/C(=C/c1cccc(OCC(=O)Nc3nc4c(s3)CCCC4)c1)O2
active: NCI-H23 lung -48.9% | HOP-92 NSCLC -74.8% | NCI-H522 lung -50.3% | COLO 205 colon -3.43%
inactive: NCI-H226 lung 101% | NCI-H322M lung 82.5% | HOP-62 NSCLC 99.3% | NCI-H460 lung 71.3% | A549/ATCC NSCLC 54.6% | 786-0 renal 63.3%

Cc1ccc(N)cc1F
inactive: NCI-H23 lung 94.6% | NCI-H226 lung 101% | NCI-H322M lung 101% | HOP-62 NSCLC 84.1% | NCI-H460 lung 108% | HOP-92 NSCLC 109% | NCI-H522 lung 88.8% | A549/ATCC NSCLC 99.8% | 786-0 renal 92.9% | COLO 205 colon 168%

CCn1cc2c(cc1=O)-c1nc3ccccc3c3ccnc(c13)C2=O
inactive: NCI-H23 lung 27.6% | NCI-H226 lung 63.1% | NCI-H322M lung 76.3% | HOP-62 NSCLC 11.9% | HOP-92 NSCLC 56.6% | NCI-H522 lung 39% | A549/ATCC NSCLC 29% | 786-0 renal 69.1% | COLO 205 colon 60.8%
active: NCI-H460 lung 2.86%

COc1ccc(/C=N\NC(=O)CN2CCN(c3cc4c(cc3F)c(=O)c(C(=O)N/N=C/c3ccc(OC)cc3)cn4C3CC3)CC2)cc1
inactive: NCI-H23 lung 96.3% | NCI-H226 lung 85.6% | NCI-H322M lung 91.7% | HOP-62 NSCLC 97.4% | NCI-H460 lung 86.1% | HOP-92 NSCLC 92.1% | NCI-H522 lung 73.8% | A549/ATCC NSCLC 82.8% | 786-0 renal 93.9% | COLO 205 colon 96.9%

Nc1nc(-c2ccc(F)cc2)cc(-c2cnn(-c3ccccc3)n2)n1
inactive: NCI-H23 lung 99.1% | NCI-H226 lung 105% | NCI-H322M lung 93.9% | HOP-62 NSCLC 101% | NCI-H460 lung 103% | HOP-92 NSCLC 94.1% | NCI-H522 lung 82.2% | A549/ATCC NSCLC 95.3% | 786-0 renal 107% | COLO 205 colon 105%

C=C(C[n+]1ccccc1)[C@@H]1CC[C@]2(C(=O)OC)CC[C@]3(C)[C@H](CC[C@@H]4[C@@]5(C)CC[C@H](O)C(C)(C)[C@@H]5CC[C@]43C)[C@@H]12
inactive: NCI-H23 lung 97.4% | NCI-H226 lung 89.5% | NCI-H322M lung 101% | HOP-62 NSCLC 93.5% | NCI-H460 lung 105% | HOP-92 NSCLC 82.9% | NCI-H522 lung 78% | A549/ATCC NSCLC 105% | 786-0 renal 102% | COLO 205 colon 102%

CC(C)Oc1nc2c(c(=O)n(C)c(=O)n2C)n1C
inactive: NCI-H23 lung 96% | NCI-H226 lung 97.1% | NCI-H322M lung 94.4% | HOP-62 NSCLC 92.5% | NCI-H460 lung 105% | HOP-92 NSCLC 102% | NCI-H522 lung 80.9% | A549/ATCC NSCLC 84.7% | 786-0 renal 104% | COLO 205 colon 102%

COc1ccc(-n2cc(-c3ccccc3)c3c(SCC(=O)N/N=C/c4ccc([N+](=O)[O-])cc4)ncnc32)cc1
inactive: NCI-H23 lung 88.9% | NCI-H226 lung 84.2% | NCI-H322M lung 106% | HOP-62 NSCLC 100% | NCI-H460 lung 113% | HOP-92 NSCLC 98.3% | NCI-H522 lung 91.5% | A549/ATCC NSCLC 105% | 786-0 renal 95.3% | COLO 205 colon 109%

O=C(N/N=C/c1ccc(O)cc1O)c1cccnc1
inactive: NCI-H23 lung 45.3% | NCI-H226 lung 70.5% | NCI-H322M lung 29.9% | HOP-62 NSCLC 43.2% | NCI-H460 lung 10.9% | HOP-92 NSCLC 56.4% | A549/ATCC NSCLC 46.4% | 786-0 renal 37.9% | COLO 205 colon 23.4%
active: NCI-H522 lung -6.04%

O=C(CN1CCN(c2cc3c(cc2F)c(=O)c(C(=O)O)cn3C2CC2)CC1)Nc1cc(=O)[nH]c(=O)[nH]1
inactive: NCI-H23 lung 96.4% | NCI-H226 lung 101% | NCI-H322M lung 95.3% | HOP-62 NSCLC 102% | NCI-H460 lung 105% | HOP-92 NSCLC 88.7% | NCI-H522 lung 92.8% | A549/ATCC NSCLC 103% | 786-0 renal 95.9% | COLO 205 colon 110%

O=C1NC(=O)C(CC(=O)n2c(-c3ccccc3)nc3ccccc32)C(=O)N1
inactive: NCI-H23 lung 97.4% | NCI-H226 lung 97.7% | NCI-H322M lung 100% | HOP-62 NSCLC 94.4% | NCI-H460 lung 102% | HOP-92 NSCLC 97.5% | NCI-H522 lung 93% | A549/ATCC NSCLC 101% | 786-0 renal 99.7% | COLO 205 colon 118%

CCCCCCCCCCCCCCCC(=O)OCC1OC(n2cnc3c(=S)nc(N)[nH]c32)C(OC(=O)CCCCCCCCCCCCCCC)C1OC(=O)CCCCCCCCCCCCCCC (stereo not given)
inactive: NCI-H23 lung 66.2% | NCI-H226 lung 76.7% | NCI-H322M lung 72.2% | HOP-62 NSCLC 47.8% | NCI-H460 lung 63.4% | HOP-92 NSCLC 56% | NCI-H522 lung 66.1% | A549/ATCC NSCLC 74.3% | 786-0 renal 61% | COLO 205 colon 90%

O=S(=O)(Nc1ccc(F)c(Cl)c1)c1ccc(-c2cnc(C3CC3)o2)cc1
active: NCI-H522 lung -11.5% | COLO 205 colon -6.19%
inactive: NCI-H23 lung 24.8% | NCI-H226 lung 47.1% | NCI-H322M lung 45.7% | HOP-62 NSCLC 33.1% | NCI-H460 lung 10.5% | HOP-92 NSCLC 42% | A549/ATCC NSCLC 21.4% | 786-0 renal 43.2%

Cc1cc2c(cc1C)NC1=C(N2)OC(c2c3ccccc3cc3ccccc23)C1=O (stereo not given)
inactive: NCI-H23 lung 15.2% | NCI-H226 lung 52% | NCI-H322M lung 45.9% | HOP-62 NSCLC 31.9% | HOP-92 NSCLC 71.9% | A549/ATCC NSCLC 26.7% | 786-0 renal 29.9%
active: NCI-H460 lung 2.12% | NCI-H522 lung -5.18% | COLO 205 colon -40.7%

CC(C)C1=C[C@@]23CC[C@@H]4[C@](C)(CCC[C@@]4(C)C(=O)OCC#CCN4CCCC4)[C@H]2C[C@@H]1[C@H]1C(=O)OC(=O)[C@H]13
inactive: NCI-H23 lung 94.9% | NCI-H226 lung 96.1% | NCI-H322M lung 88.5% | HOP-62 NSCLC 91.9% | NCI-H460 lung 103% | HOP-92 NSCLC 94.1% | NCI-H522 lung 78.7% | A549/ATCC NSCLC 98.4% | 786-0 renal 103% | COLO 205 colon 111%

Cc1noc(C)c1-c1cc(O)cc(C(O)c2ccccc2)c1 (stereo not given)
inactive: NCI-H23 lung 68.1% | NCI-H226 lung 65.5% | NCI-H322M lung 47.6% | HOP-62 NSCLC 47.2% | NCI-H460 lung 67.2% | HOP-92 NSCLC 25.6% | NCI-H522 lung 22.1% | A549/ATCC NSCLC 55.4% | 786-0 renal 54.8% | COLO 205 colon 37.1%

CC/C=C\C[C@H](O)C/C=C1/C(=O)C=C[C@@H]1C/C=C\CCCC(=O)NC(C)C
inactive: NCI-H23 lung 13.4% | NCI-H322M lung 39.9% | HOP-92 NSCLC 65.3%
active: NCI-H226 lung -33.5% | HOP-62 NSCLC -16.8% | NCI-H460 lung -4.43% | NCI-H522 lung -35.5% | A549/ATCC NSCLC 2.59% | 786-0 renal 0.451% | COLO 205 colon -41.3%
